From PubChem BioAssay
Calls of active or inactive are those of the source.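 The calls were made as follows, unless noted: active = compound raises GLP1 secretion from the human gut endocrine cells, with no numeric limit stated; inactive = the rest.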

Legend:
[1] = Wnt pathway potentiators raising nuclear beta-catenin – imaging, WNT3A-conditioned medium, mouse C2C12, NPC library, primary screen (AID 1117326; in the data active = nuclear beta-catenin stimulation mostly above about 4.2%, no sharp cut-off; inactive = mostly below about 10%; also: reference of the scale not given here); settings: stronger effect = higher value
[2] = stimulators of insulin release from INS-1E, primary screen, cell-based, 5 mM glucose, NPC library (AID 1117329;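 active = compound raises insulin release from rat beta cells at 5 mM glucose, no numeric limit stated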; also: reference of the scale not given here); settings: rat INS-1E insulin secretion, at 10 µM, stronger effect = higher value
[3] = growth inhibition of GSK3B-pretreated HCT116 cells – cell-based, CellTiter-Glo, 0.2 to 20 µM (AID 1117336;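 active = compounds lowering colon cancer cell viability after pretreatment blocking the GSK3B kinase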); settings: HCT116 viability after GSK3B inhibitor, at 20 µM, stronger effect = higher value
[4] = inhibition of endothelial tube formation, primary screen, imaging, VEGF stimulated, CD31 staining, tube area, NPC library (AID 1117340;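 active = compound that reduces growth-factor-driven endothelial tube area in a mixed cell culture, no cutoff stated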); settings: VEGF-stimulated ADSC/ECFC co-culture, at 10 µM, stronger effect = higher value
[5] = GLP1 release stimulators, primary, NCI-H716, NPC library (AID 1117341); settings: NCI-H716 cells, at 10 µM, stronger effect = higher value; also: reference of the scale not given here
[6] = HCT116 colon cancer cell growth inhibition, primary screen, CellTiter-Glo luminescence, NPC library (AID 1117342;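 active = compounds that lower survival of HCT116 colon cancer cells in the luminescence readout, no numeric limit stated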); settings: at 20 µM (top of the series)
[7] = reduced SW480 viability measured with CellTiter-Glo, NPC library, primary (AID 1117343;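 active = compounds that lower viability of the colon cancer cells in the luminescence readout, with no numeric limit stated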); settings: CellTiter-Glo luminescence; at 20 µM (top of the series)
[8] = NPC library primary testing for decreased DLD-1 cell viability via CellTiter-Glo (AID 1117346;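 active = compounds that lower survival of DLD-1 colon cancer cells in the luminescence readout, no cutoff given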); settings: DLD-1 viability, CellTiter-Glo luminescence; at 20 µM (top of the series)

COC(=O)C1=C(C)NC(C)=C(C(=O)OCCc2ccc(N3CCN(C(c4ccccc4)c4ccccc4)CC3)cc2)C1c1cccc([N+](=O)[O-])c1 (stereo not given)
nuclear beta-catenin stimulation ([1]; at 10 µM): 2.5% (inactive)
nuclear beta-catenin stimulation ([1]; stimulation, at 2 µM): 0.7%
insulin secretion stimulation [2]: 0% (inactive)
viability decrease [3]: 14.1% (inactive)
tube area decrease [4]: 44.2% (active)
GLP1 secretion stimulation [5]: -3.4% (inactive)
inhibition of viability [6]: 32.3% (inactive)
viability decrease (inhibition) [7]: 39.1% (inactive)
viability decrease (inhibition) [8]: -1.2% (inactive)

CCOC(=O)C1=C(O)c2ccccc2S(=O)(=O)N1C
nuclear beta-catenin stimulation ([1]; at 10 µM): -1.5% (inactive)
nuclear beta-catenin stimulation ([1]; stimulation, at 2 µM): -0.7%
insulin secretion stimulation [2]: 0.9% (inactive)
viability decrease [3]: -6% (inactive)
tube area decrease [4]: -19.5% (inactive)
GLP1 secretion stimulation [5]: -4% (inactive)
inhibition of viability [6]: 10.3% (inactive)
viability decrease (inhibition) [7]: 12% (inactive)
viability decrease (inhibition) [8]: 4.2% (inactive)

O=C(c1cc(O)c(O)c(O)c1)c1ccc(O)c(O)c1O
nuclear beta-catenin stimulation ([1]; at 10 µM): 1% (inactive)
nuclear beta-catenin stimulation ([1]; stimulation, at 2 µM): 17.1%
insulin secretion stimulation [2]: 6.1% (inactive)
viability decrease [3]: 98.2% (active)
tube area decrease [4]: 8.9% (inactive)
GLP1 secretion stimulation [5]: 4.8% (inactive)
inhibition of viability [6]: 69.7% (active)
viability decrease (inhibition) [7]: 103% (active)
viability decrease (inhibition) [8]: 58.6% (active)

Cc1cccc(OCC(O)CNC(C)(C)C)c1C (stereo not given)
nuclear beta-catenin stimulation ([1]; at 10 µM): -0.4% (inactive)
nuclear beta-catenin stimulation ([1]; stimulation, at 2 µM): 0.2%
insulin secretion stimulation [2]: 1% (inactive)
viability decrease [3]: -0.4% (inactive)
tube area decrease [4]: 18.2% (inactive)
GLP1 secretion stimulation [5]: -1% (inactive)
inhibition of viability [6]: 23.8% (inactive)
viability decrease (inhibition) [7]: 24.5% (inactive)
viability decrease (inhibition) [8]: 8.8% (inactive)

Cc1c(F)cc2c(=O)c(C(=O)O)cn3c2c1CCC3C (stereo not given)
nuclear beta-catenin stimulation ([1]; at 10 µM): 1.9% (inactive)
nuclear beta-catenin stimulation ([1]; stimulation, at 2 µM): 1.5%
insulin secretion stimulation [2]: -1.9% (inactive)
viability decrease [3]: -181% (inactive)
tube area decrease [4]: -28% (inactive)
GLP1 secretion stimulation [5]: 1.5% (inactive)
inhibition of viability [6]: 0.65% (inactive)
viability decrease (inhibition) [7]: -16.3% (inactive)
viability decrease (inhibition) [8]: -3% (inactive)

CN(C)CCN1CCN(c2cccc(Cl)c2)C1=O
nuclear beta-catenin stimulation ([1]; at 10 µM): 0.8% (inactive)
nuclear beta-catenin stimulation ([1]; stimulation, at 2 µM): 0.1%
insulin secretion stimulation [2]: 2.6% (inactive)
viability decrease [3]: 10.9% (inactive)
tube area decrease [4]: 8% (inactive)
GLP1 secretion stimulation [5]: 4% (inactive)
inhibition of viability [6]: 50% (active)
viability decrease (inhibition) [7]: 7.4% (inactive)
viability decrease (inhibition) [8]: -1.8% (inactive)

Nc1nc(=O)n([C@@H]2O[C@H](CO)[C@@H](O)[C@@H]2F)cc1I
nuclear beta-catenin stimulation ([1]; at 10 µM): 8% (inactive)
nuclear beta-catenin stimulation ([1]; stimulation, at 2 µM): 1.8%
insulin secretion stimulation [2]: 0.8% (inactive)
viability decrease [3]: 2.9% (inactive)
tube area decrease [4]: 74% (active)
GLP1 secretion stimulation [5]: -3.9% (inactive)
inhibition of viability [6]: 23.7% (inactive)
viability decrease (inhibition) [7]: 32.2% (inactive)
viability decrease (inhibition) [8]: 23.1% (inactive)

Nc1c(I)cc(I)c(C(=O)N(CCC(=O)O)c2ccccc2)c1I
nuclear beta-catenin stimulation ([1]; at 10 µM): 1.2% (inactive)
nuclear beta-catenin stimulation ([1]; stimulation, at 2 µM): -0.2%
insulin secretion stimulation [2]: 1.9% (inactive)
viability decrease [3]: -9.8% (inactive)
tube area decrease [4]: -5.2% (inactive)
GLP1 secretion stimulation [5]: -5.3% (inactive)
inhibition of viability [6]: -9.4% (inactive)
viability decrease (inhibition) [7]: 7.8% (active)
viability decrease (inhibition) [8]: -9.8% (inactive)

CCCOC(=O)c1ccc(N)cc1
nuclear beta-catenin stimulation ([1]; at 10 µM): -0.1% (inactive)
nuclear beta-catenin stimulation ([1]; stimulation, at 2 µM): 0.3%
insulin secretion stimulation [2]: -1.5% (inactive)
viability decrease [3]: -4.45% (inactive)
tube area decrease [4]: 4.9% (inactive)
GLP1 secretion stimulation [5]: -0.1% (inactive)
inhibition of viability [6]: 1.8% (inactive)
viability decrease (inhibition) [7]: 110% (active)
viability decrease (inhibition) [8]: 21.4% (inactive)

CCCCCCCCCCCCCCCC(=O)OC(C)C
nuclear beta-catenin stimulation ([1]; at 10 µM): 0.6% (inactive)
nuclear beta-catenin stimulation ([1]; stimulation, at 2 µM): 1.3%
insulin secretion stimulation [2]: 2.3% (inactive)
viability decrease [3]: -9.5% (inactive)
tube area decrease [4]: -17.7% (inactive)
GLP1 secretion stimulation [5]: -1.2% (inactive)
inhibition of viability [6]: 3.07% (inactive)
viability decrease (inhibition) [7]: -0.2% (inactive)
viability decrease (inhibition) [8]: -1.5% (inactive)

Cc1cc(OCCOCC[N+](C)(C)Cc2ccccc2)ccc1C(C)(C)CC(C)(C)C
nuclear beta-catenin stimulation ([1]; at 10 µM): 3% (inactive)
nuclear beta-catenin stimulation ([1]; stimulation, at 2 µM): 6.8%
insulin secretion stimulation [2]: 0.6% (inactive)
viability decrease [3]: 101% (active)
tube area decrease [4]: 107% (active)
GLP1 secretion stimulation [5]: 98.1% (active)
inhibition of viability [6]: 102% (active)
viability decrease (inhibition) [7]: 141% (active)
viability decrease (inhibition) [8]: 103% (active)

O=C1CCCc2c(O)cccc21
nuclear beta-catenin stimulation ([1]; at 10 µM): 1.1% (inactive)
nuclear beta-catenin stimulation ([1]; stimulation, at 2 µM): 2.2%
insulin secretion stimulation [2]: 0.3% (inactive)
viability decrease [3]: 1% (inactive)
tube area decrease [4]: 19.3% (inactive)
GLP1 secretion stimulation [5]: 2.2% (inactive)
inhibition of viability [6]: 11.4% (inactive)
viability decrease (inhibition) [7]: 12.5% (inactive)
viability decrease (inhibition) [8]: -7.2% (inactive)

CCN(CC)CC(=O)OCC(=O)[C@@]1(O)CC[C@H]2[C@@H]3CCC4=CC(=O)CC[C@]4(C)[C@H]3[C@@H](O)C[C@@]21C
nuclear beta-catenin stimulation ([1]; at 10 µM): -0.5% (inactive)
nuclear beta-catenin stimulation ([1]; stimulation, at 2 µM): -0.8%
insulin secretion stimulation [2]: -0.5% (inactive)
viability decrease [3]: -24.6% (inactive)
tube area decrease [4]: 0.8% (inactive)
GLP1 secretion stimulation [5]: 1.1% (inactive)
inhibition of viability [6]: -15.9% (inactive)
viability decrease (inhibition) [7]: 37.2% (inactive)
viability decrease (inhibition) [8]: -9.9% (inactive)

O=C1NC(c2ccccc2)(c2ccccc2)C(=O)N1COP(=O)(O)O
nuclear beta-catenin stimulation ([1]; at 10 µM): 1.6% (inactive)
nuclear beta-catenin stimulation ([1]; stimulation, at 2 µM): 3.6%
insulin secretion stimulation [2]: -0.5% (inactive)
viability decrease [3]: -27% (inactive)
tube area decrease [4]: -13% (inactive)
GLP1 secretion stimulation [5]: 5.2% (inactive)
inhibition of viability [6]: -8.63% (inactive)
viability decrease (inhibition) [7]: -3.4% (inactive)
viability decrease (inhibition) [8]: -11% (inactive)

O=C(Nc1ccc(Cl)cc1)Nc1ccc(Cl)c(Cl)c1
nuclear beta-catenin stimulation ([1]; at 10 µM): 35.1% (inactive)
nuclear beta-catenin stimulation ([1]; stimulation, at 2 µM): 0.3%
insulin secretion stimulation [2]: -3.4% (inactive)
viability decrease [3]: 92.2% (active)
tube area decrease [4]: 103% (active)
GLP1 secretion stimulation [5]: -3.2% (inactive)
inhibition of viability [6]: 84.6% (active)
viability decrease (inhibition) [7]: 116% (active)
viability decrease (inhibition) [8]: 94.1% (active)
